In PubChem BioAssay (NCI):
Several values for one entry are separate records, joined by “and”; a condition that tells them apart may be missing. Identical values can stand only once. The panel holds about 83,000 compounds, 20% with a hit somewhere; the sample as a whole holds those more often.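 Cells were grown in 96-well plates and exposed to the test compound at a single concentration for 48 hours; results are reported as percent growth, with values below 10 considered active.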 Activity calls are given as the source filed them.

Key:
Test in all cases: NCI-60 one-dose screen, 48 h (100 = growth as untreated, 0 = no growth, -100 = all killed)
[1] = test system: HCT-15 colon
[2] = test system: HT29 colon
[3] = test system: SNB-75 CNS; details: 10 µM unless noted
[4] = test system: SNB-19 CNS
[5] = test system: U251 CNS; details: 10 µM unless noted
[6] = test system: PC-3 prostate
[7] = test system: SK-MEL-5 melanoma; details: 10 µM unless noted
[8] = test system: UACC-62 melanoma
[9] = test system: LOX IMVI melanoma; details: 10 µM unless noted
[10] = test system: SK-MEL-28 melanoma
[11] = test system: SK-MEL-2 melanoma
[12] = test system: EKVX NSCLC; details: 10 µM unless noted
[13] = test system: SN12C renal
[14] = test system: UO-31 renal
[15] = test system: TK-10 renal
[16] = test system: ACHN renal
[17] = test system: CCRF-CEM leukemia; details: 10 µM unless noted
[18] = test system: MOLT-4 leukemia
[19] = test system: A498 renal
[20] = test system: CAKI-1 renal; details: 10 µM unless noted

Measured: growth

CCCCCCC(C)c1ccccc1O (stereo not drawn) (tested in a mixture with another compound)
inactive: [1]; 10 µM unless noted 105% | [2]; 10 µM unless noted 113% | [3] 128% | [4]; 10 µM unless noted 106% | [5] 104% | [6]; 10 µM unless noted 94.8% | [7] 111% | [8]; 10 µM unless noted 99.6% | [9] 95.8% | [10]; 10 µM unless noted 111% | [11]; 10 µM unless noted 123% | [12] 110% | [13]; 10 µM unless noted 106% | [14]; 10 µM unless noted 99.1% | [15]; 10 µM unless noted 119% | [16]; 10 µM unless noted 110% | [17] 99.1% | [18]; 10 µM unless noted 102%

Cc1ccnc(NC(c2ccccc2)c2ccc3cccnc3c2O)c1 (stereo not drawn)
inactive: [1]; 10 µM unless noted 27.9% | [2]; 10 µM unless noted 43.1% | [3] 52.2% | [4]; 10 µM unless noted 40.3% | [5] 20.4% | [6]; 10 µM unless noted 35.3% | [7] 39.4% | [8]; 10 µM unless noted 26.3% | [9] 28.1% | [10]; 10 µM unless noted 47% | [11]; 10 µM unless noted 50.4% | [12] 33.5% | [13]; 10 µM unless noted 38.8% | [14]; 10 µM unless noted 14.8% | [15]; 10 µM unless noted 58.3% | [16]; 10 µM unless noted 28.5% | [19]; 10 µM unless noted 77.3% | [17] 16.4% | [18]; 10 µM unless noted 18%

O[C@H]1[C@H]2c3cc4c(cc3CN3CCC(=C[C@@H]1O)[C@H]23)OCO4
active: [9] 0.731% | [16]; 10 µM unless noted 9.15% | [18]; 10 µM unless noted 8%
inactive: [1]; 10 µM unless noted 21.6% | [2]; 10 µM unless noted 18.5% | [3] 23% | [4]; 10 µM unless noted 28.9% | [5] 22.5% | [6]; 10 µM unless noted 34.2% | [7] 14.2% | [8]; 10 µM unless noted 62% | [10]; 10 µM unless noted 20.7% | [11]; 10 µM unless noted 24.5% | [12] 37.2% | [13]; 10 µM unless noted 18.8% | [14]; 10 µM unless noted 33% | [15]; 10 µM unless noted 54.1% | [20] 28.1% | [19]; 10 µM unless noted 51.4% | [17] 23.6%

COc1ccccc1/C=C\C(=O)c1ccccc1
inactive: [1]; 10 µM unless noted 70.2% | [2]; 10 µM unless noted 41.9% | [3] 77.8% | [4]; 10 µM unless noted 79.4% | [5] 45.6% | [6]; 10 µM unless noted 61.8% | [7] 72.3% | [8]; 10 µM unless noted 77.2% | [9] 28.6% | [10]; 10 µM unless noted 94.9% | [11]; 10 µM unless noted 87.6% | [12] 85.2% | [13]; 10 µM unless noted 76.8% | [14]; 10 µM unless noted 44.1% | [15]; 10 µM unless noted 104% | [16]; 10 µM unless noted 77% | [20] 83.2% | [19]; 10 µM unless noted 101% | [17] 11% | [18]; 10 µM unless noted 58.1%

CN(C)C(=O)SC1=C(c2c(Cl)cccc2Cl)C(=O)c2ccccc21
inactive: [3] 49.3% | [4]; 10 µM unless noted 97.4% | [5] 90% | [6]; 10 µM unless noted 77% | [7] 40.1% | [8]; 10 µM unless noted 26.7% | [11]; 10 µM unless noted 136% | [13]; 10 µM unless noted 82.3% | [19]; 10 µM unless noted 115%
active: [1]; 10 µM unless noted -22.4% | [2]; 10 µM unless noted -35.3% | [9] -48% | [10]; 10 µM unless noted -34.1% | [12] 0.799% | [14]; 10 µM unless noted -34.4% | [15]; 10 µM unless noted -43.7% | [16]; 10 µM unless noted -43.2% | [17] 0.862% | [18]; 10 µM unless noted -22.5%

CNc1ccc(N)cc1
inactive: [1]; 10 µM unless noted 109% | [2]; 10 µM unless noted 107% | [3] 67.3% | [4]; 10 µM unless noted 104% | [5] 117% | [6]; 10 µM unless noted 96.4% | [7] 101% | [8]; 10 µM unless noted 89.3% | [9] 104% | [10]; 10 µM unless noted 140% | [11]; 10 µM unless noted 120% | [12] 93.7% | [13]; 10 µM unless noted 110% | [14]; 10 µM unless noted 98.2% | [15]; 10 µM unless noted 130% | [16]; 10 µM unless noted 92.8% | [20] 91.4% | [17] 87.6% | [18]; 10 µM unless noted 97.6%

S=C(NCCNC(=S)[S][Sn]([c]1ccccc1)([c]1ccccc1)[c]1ccccc1)[S][Sn]([c]1ccccc1)([c]1ccccc1)[c]1ccccc1
active: [1]; 10 µM unless noted -73.8% | [2]; 10 µM unless noted -93.1% | [3] -60.8% | [4]; 10 µM unless noted -92.8% | [5] -100% | [6]; 10 µM unless noted -82.5% | [7] -100% | [8]; 10 µM unless noted -64.1% | [9] -86.5% | [10]; 10 µM unless noted -98.8% | [11]; 10 µM unless noted -93.1% | [12] -91.4% | [13]; 10 µM unless noted -79.7% | [14]; 10 µM unless noted -100% | [15]; 10 µM unless noted -100% | [16]; 10 µM unless noted -100% | [20] -71.3% | [17] -35.3% | [18]; 10 µM unless noted -32.8%

c1ccc2c(c1)Nc1cc3ccccc3cc1N2
active: [7] -75.7%
inactive: [1]; 10 µM unless noted 17.5% | [2]; 10 µM unless noted 14.7% | [3] 32.6% | [4]; 10 µM unless noted 57.1% | [5] 43% | [6]; 10 µM unless noted 24.9% | [8]; 10 µM unless noted 52.9% | [9] 11.3% | [10]; 10 µM unless noted 83.3% | [11]; 10 µM unless noted 84% | [12] 56.4% | [13]; 10 µM unless noted 54.6% | [14]; 10 µM unless noted 17.6% | [15]; 10 µM unless noted 93.3% | [16]; 10 µM unless noted 27% | [20] 38% | [19]; 10 µM unless noted 81.9% | [17] 26.5% | [18]; 10 µM unless noted 20.9%

CNC(=O)N/N=C/c1ccc([N+](=O)[O-])o1
inactive: [1]; 10 µM unless noted 107% | [2]; 10 µM unless noted 102% | [3] 114% | [4]; 10 µM unless noted 94.9% | [5] 96.9% | [6]; 10 µM unless noted 92.7% | [7] 98.6% | [8]; 10 µM unless noted 88.9% | [9] 89.1% | [10]; 10 µM unless noted 111% | [11]; 10 µM unless noted 97.1% | [12] 107% | [13]; 10 µM unless noted 90.7% | [14]; 10 µM unless noted 90.5% | [15]; 10 µM unless noted 111% | [16]; 10 µM unless noted 106% | [19]; 10 µM unless noted 102% | [17] 96.8% | [18]; 10 µM unless noted 82.7%

CCCCCCCCCCCCCCCCCCOP(=O)([O-])OC1CC[N+](C)(C)CC1
10.6% (inactive) and -41.7% (active): [3]
active: [1]; 10 µM unless noted -50% and -67.9% | [2]; 10 µM unless noted 2.35% and -29.9% | [4]; 10 µM unless noted -29.2% and -65.1% | [5] -35.1% and -68.1% | [6]; 10 µM unless noted -50.8% and -75.1% | [11]; 10 µM unless noted -14.6% | [14]; 10 µM unless noted -5.55% and -40.1% | [15]; 10 µM unless noted -79.1% and -93.8% | [20] -9.45% and -42.7% | [19]; 10 µM unless noted -21.6% and -25.3% | [17] -2.22% and -53% | [18]; 10 µM unless noted -44.9% and -49.8%
inactive: [7] 38.7% and 20% | [8]; 10 µM unless noted 25.3% and 37.2% | [10]; 10 µM unless noted 57.3% | [12] 36.3% and 41.5% | [13]; 10 µM unless noted 19.9% and 24.9% | [16]; 10 µM unless noted 28.6% and 23.9%

O=C(Nc1cccc(Br)c1)Oc1cccc2cccnc12
active: [1]; 100 µM 5.53% | [11]; 100 µM 9.32% | [12] -17.3% [100 µM] | [13]; 100 µM -26.1% | [18]; 100 µM -0.787%
inactive: [1]; 10 µM 94.1% | [2]; 10 µM 92.1% | [2]; 100 µM 57.8% | [4]; 10 µM 100% | [4]; 100 µM 48.7% | [5] 21.1% [100 µM] | [6]; 10 µM 92.9% | [6]; 100 µM 11.7% | [8]; 10 µM 97.5% | [8]; 100 µM 11.7% | [10]; 10 µM 105% | [10]; 100 µM 48.2% | [11]; 10 µM 85.8% | [13]; 10 µM 99.4% | [14]; 10 µM 98.6% | [14]; 100 µM 26% | [15]; 10 µM 118% | [15]; 100 µM 112% | [16]; 10 µM 103% | [16]; 100 µM 15.4% | [19]; 10 µM 97.5% | [19]; 100 µM 98.6% | [17] 14.4% [100 µM] | [18]; 10 µM 115%

CNc1ccc2c(c1)c1ccccc1n2C
inactive: [1]; 10 µM unless noted 104% | [2]; 10 µM unless noted 115% | [3] 98.7% | [4]; 10 µM unless noted 111% | [5] 95.9% | [6]; 10 µM unless noted 96% | [7] 101% | [8]; 10 µM unless noted 100% | [9] 99.9% | [10]; 10 µM unless noted 117% | [11]; 10 µM unless noted 103% | [12] 106% | [13]; 10 µM unless noted 102% | [14]; 10 µM unless noted 92.4% | [15]; 10 µM unless noted 97.9% | [16]; 10 µM unless noted 114% | [19]; 10 µM unless noted 88.8% | [17] 109% | [18]; 10 µM unless noted 88.1%

Cc1ccc2nc(C[n+]3ccc4ccccc4c3)ccc2c1
inactive: [1]; 10 µM unless noted 99% | [2]; 10 µM unless noted 37.3% | [3] 58.9% | [4]; 10 µM unless noted 46.5% | [5] 42.1% | [6]; 10 µM unless noted 38.5% | [8]; 10 µM unless noted 69.8% | [10]; 10 µM unless noted 63.5% | [11]; 10 µM unless noted 78.8% | [12] 72.2% | [13]; 10 µM unless noted 39.3% | [14]; 10 µM unless noted 85.7% | [15]; 10 µM unless noted 95% | [16]; 10 µM unless noted 101% | [20] 98.3% | [19]; 10 µM unless noted 81% | [17] 52.6% | [18]; 10 µM unless noted 71.9%
active: [7] -31.1%

O=C1c2cccnc2-c2nccc3c2c1nc1cc(Br)ccc13
44.5% (inactive) and -98.9% (active): [15]; 10 µM unless noted
32% (inactive) and -81.4% (active): [12]
16.8% (inactive) and -59% (active): [11]; 10 µM unless noted
active: [1]; 10 µM unless noted -49.5% and -71.3% | [2]; 10 µM unless noted -35% and -75.9% | [3] 9.53% and -98.7% | [4]; 10 µM unless noted -49.7% and -79% | [5] -75% and -97.8% | [6]; 10 µM unless noted -43.2% and -86.6% | [7] -97% and -95.4% | [8]; 10 µM unless noted -95.1% and -74.6% | [9] -45.9% and -71.1% | [10]; 10 µM unless noted -67.5% and -74.4% | [14]; 10 µM unless noted -80% and -93% | [16]; 10 µM unless noted -72.9% and -92.1% | [20] -49.6% and -90.7% | [17] -26.3% and -4.46% | [18]; 10 µM unless noted -39.5% and -31%
11.5% (inactive) and -70.9% (active): [13]; 10 µM unless noted
